The full ranking holds about 8,300 sequences; the median of “log2 fold change of degron read counts, EGFP-low vs EGFP+ sorted cells (limma voom), compound-induced degradation” is about -1.1, and the highest 2% start at about 3.2. This excerpt belongs to a sample that is enriched for the highest values.
T1: CRBN, Q96SW2
T1 chain: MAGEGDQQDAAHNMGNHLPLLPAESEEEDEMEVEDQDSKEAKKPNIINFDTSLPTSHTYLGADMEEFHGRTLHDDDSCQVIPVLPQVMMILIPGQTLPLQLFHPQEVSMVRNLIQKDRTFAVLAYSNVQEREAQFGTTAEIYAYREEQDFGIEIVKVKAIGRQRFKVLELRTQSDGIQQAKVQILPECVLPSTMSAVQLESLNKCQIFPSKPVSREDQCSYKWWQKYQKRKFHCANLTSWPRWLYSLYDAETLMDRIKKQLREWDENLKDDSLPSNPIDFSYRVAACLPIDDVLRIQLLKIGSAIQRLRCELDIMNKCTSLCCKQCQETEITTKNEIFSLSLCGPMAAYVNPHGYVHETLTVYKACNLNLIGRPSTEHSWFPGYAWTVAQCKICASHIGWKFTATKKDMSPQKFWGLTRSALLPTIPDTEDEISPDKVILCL

B1: 46L_47E_49P_50I_52G_53F_54P_55C_67L_, Q9UKT9 (peptide)
chain: LECPICGFPCTQKGNLLRHIKL
B2: 46F_47G_49N_50Q_52G_53H_54H_55F_67L_, Q9UKT9 (peptide)
chain: FGCNQCGHHFTQKGNLLRHIKL
B3: 46F_47G_49E_50I_52G_53H_54T_55F_67L_, Q9UKT9 (peptide)
chain: FGCEICGHTFTQKGNLLRHIKL
B4: 46F_47M_49E_50I_52G_53H_54I_55F_67L_, Q9UKT9 (peptide)
chain: FMCEICGHIFTQKGNLLRHIKL
B5: 46L_47Q_49N_50Q_52G_53F_54N_55C_67L_, Q9UKT9 (peptide)
chain: LQCNQCGFNCTQKGNLLRHIKL
B6: 46F_47H_49P_50I_52G_53H_54H_55F_67L_, Q9UKT9 (peptide)
chain: FHCPICGHHFTQKGNLLRHIKL
B7: 46F_47D_49N_50V_52G_53A_54Q_55F_67L_, Q9UKT9 (peptide)
chain: FDCNVCGAQFTQKGNLLRHIKL
B8: 46F_47V_49E_50Q_52G_53A_54G_55F_67L_, Q9UKT9 (peptide)
chain: FVCEQCGAGFTQKGNLLRHIKL
B9: 46F_47K_49P_50I_52G_53H_54R_55F_67L_, Q9UKT9 (peptide)
chain: FKCPICGHRFTQKGNLLRHIKL
B10: 46F_47Q_49D_50I_52G_53A_54F_55F_67L_, Q9UKT9 (peptide)
chain: FQCDICGAFFTQKGNLLRHIKL
B11: 46F_47E_49N_50Q_52G_53R_54D_55F_67L_, Q9UKT9 (peptide)
chain: FECNQCGRDFTQKGNLLRHIKL
B12: 46L_47Y_49P_50I_52G_53F_54C_55C_67L_, Q9UKT9 (peptide)
chain: LYCPICGFCCTQKGNLLRHIKL
B13: 46L_47H_49P_50I_52G_53F_54C_55C_67L_, Q9UKT9 (peptide)
chain: LHCPICGFCCTQKGNLLRHIKL
B14: 46L_47N_49P_50I_52G_53F_54C_55C_67L_, Q9UKT9 (peptide)
chain: LNCPICGFCCTQKGNLLRHIKL
B15: 46L_47L_49P_50I_52G_53F_54C_55C_67L_, Q9UKT9 (peptide)
chain: LLCPICGFCCTQKGNLLRHIKL
B16: 46L_47Q_49P_50I_52G_53F_54C_55C_67L_, Q9UKT9 (peptide)
chain: LQCPICGFCCTQKGNLLRHIKL
B17: 46L_47I_49P_50I_52G_53F_54C_55C_67L_, Q9UKT9 (peptide)
chain: LICPICGFCCTQKGNLLRHIKL
B18: 46L_47C_49P_50I_52G_53F_54C_55C_67L_, Q9UKT9 (peptide)
chain: LCCPICGFCCTQKGNLLRHIKL
B19: 46L_47V_49P_50I_52G_53F_54C_55C_67L_, Q9UKT9 (peptide)
chain: LVCPICGFCCTQKGNLLRHIKL
B20: 46L_47F_49P_50I_52G_53F_54C_55C_67L_, Q9UKT9 (peptide)
chain: LFCPICGFCCTQKGNLLRHIKL
B21: 46L_47D_49P_50I_52G_53F_54C_55C_67L_, Q9UKT9 (peptide)
chain: LDCPICGFCCTQKGNLLRHIKL
B22: 46L_47M_49P_50I_52G_53F_54C_55C_67L_, Q9UKT9 (peptide)
chain: LMCPICGFCCTQKGNLLRHIKL
B23: 46L_47W_49P_50I_52G_53F_54C_55C_67L_, Q9UKT9 (peptide)
chain: LWCPICGFCCTQKGNLLRHIKL

Biological target: T1, CRBN, Q96SW2
Assay: log2 fold change of degron read counts, EGFP-low vs EGFP+ sorted cells (limma voom), compound-induced degradation; higher = more compound-induced degradation of the degron-EGFP fusion; degrons are variants of IKZF1/3 zinc finger 2; compound dose not given here
Conditions: Jurkat, 18 h
[1] = compound: compound 19 (5-tert-butyl-thalidomide)
[2] = compound: compound 22 (5-morpholino-thalidomide)
[3] = compound: compound 33 (diphenyl IMiD analogue)
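Also: pooled lentiviral library of zinc finger degron-EGFP fusions in mCherry-positive Jurkat cells, FACS-sorted after compound exposure, with degron abundance counted by next-generation sequencing.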

| Sequence | log2 fold change of degron read counts [1] | log2 fold change of degron read counts [2] | log2 fold change of degron read counts [3] | log2 fold change of degron read counts (compound: thalidomide) |
| --- | --- | --- | --- | --- |
| B1 | -1.29 | -1.77 | -0.153 | 1.04 |
| B2 | -2.24 | -2.34 | -1.76 | -1.83 |
| B3 | -3.25 | -2.98 | -3.48 | -3.14 |
| B4 | -2.42 | -2.92 | -1.97 | -2.73 |
| B5 | -2.28 | -2.12 | -2.51 | -1.67 |
| B6 | -1.89 | -2.04 | -1.22 | -1.88 |
| B7 | -1.58 | -1.29 | -0.82 | -0.778 |
| B8 | -1.4 | -0.248 | 0.586 | 1.2 |
| B9 | -2.63 | -2.88 | -3.36 | -2.52 |
| B10 | -2.31 | -1.64 | 0.643 | 0.872 |
| B11 | -3.19 | -3.55 | -3.13 | -3.35 |
| B12 | 3.56 | 3.56 | 2.91 | 1.99 |
| B13 | 2.7 | 2.71 | 2.46 | 1.82 |
| B14 | 1.6 | 0.635 | 0.926 | 1.15 |
| B15 | 0.766 | 0.49 | 1.44 | 1.92 |
| B16 | 1.14 | 2.25 | 2.13 | 3.61 |
| B17 | 0.314 | 1.98 | 1.85 | 2.51 |
| B18 | 1.74 | 2.1 | 2.79 | 2.63 |
| B19 | 1.02 | 2.52 | 2.24 | 2.97 |
| B20 | 3.44 | 3.46 | 2.76 | 2.26 |
| B21 | 0.0932 | -0.387 | 0.637 | 1.33 |
| B22 | 0.471 | 1.34 | 2.61 | 2.08 |
| B23 | 3.2 | 3.49 | 2.92 | 2.17 |

From the supplement of paper PMC12645437, “Orthogonal IMiD-Degron Pairs Induce Selective Protein Degradation in Cells” (ACS Chemical Biology, 2025)
